Among all 5,500 compounds or so, about 2,000 (36%) were called active. Roughly 18% stayed inconclusive and do not appear here. No stated cut-off is given here; in the data, active means normalized growth mostly below about 0.91 (no sharp cut-off); inconclusive means no clear call, values can overlap the other calls; inactive means mostly above about 0.92. The list shows a part of the results.
Test: chemical genetic growth profiling, strain panel (AID 1159580);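 further: tested at 20 µM; growth read once vehicle control cultures reached saturation at 30 °C; 1 = growth at the plate median or of vehicle wells; lower values mean less growth of the strain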
Settings: growth OD
[1] = S. cerevisiae deletion strains, locus YHR030C, strain SLT2, active compounds read low
[2] = S. cerevisiae deletion strains, locus YJL095W, strain BCK1, active compounds read low

Measured: normalized growth

CC(c1cc2ccccc2s1)N(O)C(N)=O (centres undefined)
inactive: [1] 1.01 | S. cerevisiae deletion strains, locus YHR079C, strain IRE1, active compounds read low 0.964 | [2] 0.981 | S. cerevisiae deletion strains, locus YJR066W, strain TOR1, active compounds read low 0.941 | S. cerevisiae deletion strains, locus YLR113W, strain HOG1, active compounds read low 0.944 | S. cerevisiae deletion strains, locus YNL183C, strain NPR1, active compounds read low 0.892 | S. cerevisiae deletion strains, locus YOR231W, strain MKK1, active compounds read low 0.967 | S. cerevisiae deletion strains, locus YPL256C, strain CLN2, active compounds read low 0.976

COC(=O)C[C@H]1C(C)(C)[C@H](O)[C@@H]2CC3=C4CC(O)O[C@@H](c5ccoc5)[C@]4(C)CCC3[C@@]1(C)C2=O (some centres undefined)
inactive: S. cerevisiae deletion strains, locus YBR021W, strain FUR4, active compounds read low 1.01 | S. cerevisiae deletion strains, locus YBR229C, strain ROT2, active compounds read low 0.948 | S. cerevisiae deletion strains, locus YCL029C, strain bik1, active compounds read low 0.969 | S. cerevisiae deletion strains, locus YDL035C, strain GPR1, active compounds read low 0.974 | S. cerevisiae deletion strains, locus YDL074C, strain BRE1, active compounds read low 0.966 | S. cerevisiae deletion strains, locus YDL101C, strain DUN1, active compounds read low 0.99 | S. cerevisiae deletion strains, locus YDL185W, strain tfp1, active compounds read low 0.971 | S. cerevisiae deletion strains, locus YDL192W, strain arf1, active compounds read low 0.978 | S. cerevisiae deletion strains, locus YDR101C, strain arx1, active compounds read low 0.983 | S. cerevisiae deletion strains, locus YDR162C, strain NBP2, active compounds read low 0.984 | S. cerevisiae deletion strains, locus YDR318W, strain mcm21, active compounds read low 0.992 | S. cerevisiae deletion strains, locus YDR388W, active compounds read low 0.979 | S. cerevisiae deletion strains, locus YDR502C, strain sam2, active compounds read low 1.02 | S. cerevisiae deletion strains, locus YEL061C, strain CIN8, active compounds read low 0.974 | S. cerevisiae deletion strains, locus YER110C, active compounds read low 0.985 | S. cerevisiae deletion strains, locus YER155C, strain BEM2, active compounds read low 1 | S. cerevisiae deletion strains, locus YER167W, strain BCK2, active compounds read low 0.969 | S. cerevisiae deletion strains, locus YGL078C, strain dbp3, active compounds read low 1.03 | S. cerevisiae deletion strains, locus YGL086W, strain mad1, active compounds read low 1 | S. cerevisiae deletion strains, locus YGL248W, strain PDE1, active compounds read low 0.991 | S. cerevisiae deletion strains, locus YGR078C, strain PAC10, active compounds read low 1.02 | S. cerevisiae deletion strains, locus YGR135W, strain pre9, active compounds read low 1.07 | S. cerevisiae deletion strains, locus YGR229C, strain SMI1, active compounds read low 1.02 | S. cerevisiae deletion strains, locus YGR252W, strain gcn5, active compounds read low 1.03 | [1] 0.996 | S. cerevisiae deletion strains, locus YHR079C, strain IRE1 (second series), active compounds read low 0.993 | S. cerevisiae deletion strains, locus YHR094C, strain hxt1, active compounds read low 0.984 | S. cerevisiae deletion strains, locus YHR129C, strain ARP1, active compounds read low 0.99 | S. cerevisiae deletion strains, locus YHR200W, strain rpn10, active compounds read low 0.999 | S. cerevisiae deletion strains, locus YIL066C, strain RNR3, active compounds read low 0.948 | S. cerevisiae deletion strains, locus YIL073C, strain SPO22, active compounds read low 0.964 | S. cerevisiae deletion strains, locus YIL125W, strain kgd1, active compounds read low 0.986 | S. cerevisiae deletion strains, locus YIR030C, strain dcg1, active compounds read low 0.99 | [2] 0.993 | S. cerevisiae deletion strains, locus YJL134W, strain LCB3, active compounds read low 0.971 | S. cerevisiae deletion strains, locus YJL168C, strain set2, active compounds read low 0.991 | S. cerevisiae deletion strains, locus YJL187C, strain SWE1 (second series), active compounds read low 1 | S. cerevisiae deletion strains, locus YJR043C, strain POL32, active compounds read low 0.975 | S. cerevisiae deletion strains, locus YKL009W, strain mrt4, active compounds read low 0.953 | S. cerevisiae deletion strains, locus YKL068W, active compounds read low 0.985 | S. cerevisiae deletion strains, locus YKL085W, strain MDH1 (second series), active compounds read low 0.988 | S. cerevisiae deletion strains, locus YKL085W, strain MDH1, active compounds read low 0.988 | S. cerevisiae deletion strains, locus YKL190W, strain CNB1, active compounds read low 0.98 | S. cerevisiae deletion strains, locus YKR001C, strain vps1, active compounds read low 0.978 | S. cerevisiae deletion strains, locus YLR039C, strain RIC1, active compounds read low 0.964 | S. cerevisiae deletion strains, locus YLR058C, strain SHM2, active compounds read low 0.975 | S. cerevisiae deletion strains, locus YLR102C, strain apc9, active compounds read low 0.991 | S. cerevisiae deletion strains, locus YLR262C, strain YPT6, active compounds read low 0.99 | S. cerevisiae deletion strains, locus YLR268W, strain sec22, active compounds read low 0.953 | S. cerevisiae deletion strains, locus YLR330W, strain CHS5, active compounds read low 0.986 | S. cerevisiae deletion strains, locus YLR371W, strain rom2, active compounds read low 0.986 | S. cerevisiae deletion strains, locus YLR418C, strain cdc73, active compounds read low 0.975 | S. cerevisiae deletion strains, locus YML016C, strain PPZ1, active compounds read low 0.977 | S. cerevisiae deletion strains, locus YML032C, strain rad52, active compounds read low 0.976 | S. cerevisiae deletion strains, locus YML124C, strain tub3, active compounds read low 0.992 | S. cerevisiae deletion strains, locus YMR078C, strain ctf18, active compounds read low 0.989 | S. cerevisiae deletion strains, locus YMR223W, strain ubp8, active compounds read low 1 | S. cerevisiae deletion strains, locus YMR307W, strain GAS1, active compounds read low 0.951 | S. cerevisiae deletion strains, locus YNL067W, strain RPL9B, active compounds read low 1.03 | S. cerevisiae deletion strains, locus YNL153C, strain GIM3, active compounds read low 1.01 | S. cerevisiae deletion strains, locus YNL233W, strain BNI4, active compounds read low 1.03 | S. cerevisiae deletion strains, locus YNL250W, strain rad50, active compounds read low 0.998 | S. cerevisiae deletion strains, locus YNL271C, strain bni1, active compounds read low 0.989 | S. cerevisiae deletion strains, locus YNL298W, strain CLA4, active compounds read low 0.984 | S. cerevisiae deletion strains, locus YNL307C, strain MCK1, active compounds read low 0.994 | S. cerevisiae deletion strains, locus YNR052C, strain pop2, active compounds read low 1.04 | S. cerevisiae deletion strains, locus YOL012C, strain htz1 0.912 | S. cerevisiae deletion strains, locus YOL147C, strain pex11, active compounds read low 0.989 | S. cerevisiae deletion strains, locus YOR061W, strain CKA2, active compounds read low 0.944 | S. cerevisiae deletion strains, locus YOR069W, strain VPS5, active compounds read low 0.986 | S. cerevisiae deletion strains, locus YOR136W, strain idh2, active compounds read low 0.994 | S. cerevisiae deletion strains, locus YOR144C, strain elg1, active compounds read low 0.991 | S. cerevisiae deletion strains, locus YOR184W, strain ser1, active compounds read low 0.954 | S. cerevisiae deletion strains, locus YOR316C, strain cot1, active compounds read low 0.992 | S. cerevisiae deletion strains, locus YPL241C, strain CIN2, active compounds read low 0.988 | S. cerevisiae deletion strains, locus YPR119W, strain clb2, active compounds read low 1.01 | S. cerevisiae deletion strains, locus YPR141C, strain kar3, active compounds read low 0.989 | S. cerevisiae deletion strains, locus YPR163C, strain tif3, active compounds read low 0.987 | S. cerevisiae deletion strains, locus YPR167C, strain met16, active compounds read low 0.996 | S. cerevisiae deletion strains, strain wtn01, active compounds read low 0.98 | S. cerevisiae strains, strain wild type, active compounds read low 0.979

From PubChem BioAssay AID1159580 (chemical genetic matrix, 2015)
